Pf apPOL block = Pf-apPOL DNA polymerase inhibition; inhibition, % at 10 µM; actives 0.25% (n = 210,000); Recombinant Pf-apPOL, molecular beacon fluorescence, 1.5 h
mHTT-CaM PPI inh = disrupts binding of mutant huntingtin to calmodulin | inhibition, % at 15 µM | AlphaScreen His-mHTT/GST-CaM binding, luminescence | actives 3.6% (n = 190,000) | P42858;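 also: 0% = both proteins with DMSO and 100% = one protein alone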
Active calls of the source: *; · = no result shown; ! = not confirmed by another sample. In the library only some 3.5% were active in any assay of this set; here they are far more common. Rule as the data show it: active = inhibition above about 50%; inactive = the rest.

SMILES	Pf apPOL block	mHTT-CaM PPI inh
O=C(NCc1cc(-c2ccco2)on1)c1ccc(=O)oc1	63*	14
CNC(=O)C1CN(C(=O)c2ccc(OC)cc2C)CC12CCCC2 (stereo unspecified)	-7	-1
Cc1onc(-c2ccccc2Cl)c1C(=O)Nc1ccc(Cl)c(Cl)c1	-7	80*
CCOc1nc(OCC)nc(N2CCN(c3ccc(OC)cc3)CC2)n1	-10	24
Cc1ccc(NC(=O)c2c(C)sc3c(=O)n(C(C)C)cnc23)cc1C	2	4
Cc1cc([N+](=O)[O-])ccc1NC(NC(=O)c1cccs1)C(Cl)(Cl)Cl (stereo unspecified)	0	19
Cc1noc(C)c1C1CCCN1C(=O)Cc1ccc(Cl)cc1 (stereo unspecified)	4	2
CC(C)(C)C(=O)NC(Nc1cccc2cccnc12)C(Cl)(Cl)Cl (stereo unspecified)	-11	1
CN1C(=O)C(C)(C(=O)NCc2cccs2)Oc2cccnc21 (stereo unspecified)	5	-2
COc1ccccc1NC(=O)N1CCc2c(c3cc(F)ccc3n2C)C1	-4	82*
CCOc1ccc(C(=O)Nc2cccc(NC(=O)c3cccs3)c2)cc1Br	23	7
CCCC1c2cccn2CCN1C(=O)Nc1ccc(C)c(Cl)c1 (stereo unspecified)	-7	80*
O=C1CCCC(=O)N1c1ccc(N2CCN(c3cccc(C(F)(F)F)c3)CC2)c([N+](=O)[O-])c1	-17	13
O=C(CCNCC12CC3CC(CC(C3)C1)C2)c1cccc([N+](=O)[O-])c1	2	11
Cc1ccc(CN2CCc3nc(N4CCC(C)CC4)ncc3C2)cc1	-2	49
CN(CC(=O)N1CCc2ccccc21)S(=O)(=O)c1ccc2[nH]c3c(c2c1)CCCC3	-2	5
Oc1cccc(Nc2nc(-c3ccccc3)cs2)c1	-2	33
CN(C)C1=C(Nc2cccc(Cl)c2)C(=O)c2ccccc2C1=O	-4	57*
Cc1ccnc(N2CCC(C(=O)N3CCN(c4cccc(C(F)(F)F)c4)CC3)CC2)n1	-2	6
CC(C)CC(=O)Nc1nnc2ccccn12	-6	10
Cc1ccc(S(=O)(=O)Nc2nc(N3C(=O)c4ccccc4C3=O)n(-c3ccccc3)n2)cc1	3	-3
Cc1ncn(-c2ccc(CNC(=O)C(C)(C)C)cc2)c1C	-1	2
CCOc1ccc(C=C2Oc3c(ccc(O)c3CN(C)C)C2=O)cc1	0	11
Cc1csc(-c2coc3cc(OC4OC(CO)C(O)C(O)C4O)ccc3c2=O)n1 (stereo unspecified)	-8	·
OCCNCCOc1ccc(Br)cc1Cl	-2	100*
SMILES	Pf apPOL block	mHTT-CaM PPI inh
c1cc2c(cc1C13CC4CC(CC(C4)C1)C3)c1c3n2CCNC3CCC1 (stereo unspecified)	·	100*
CC(=O)Nc1ccc(NC(=O)c2ccc(-c3ccc([N+](=O)[O-])cc3Cl)o2)cc1	-4	24
CC(C)NC(=O)N1CCC(c2nc(CCNC(=O)C3CC3)cs2)CC1	-2	-2
Cc1nc(-c2ccncc2)nc2c1CCC(=O)N2Cc1cccs1	-3	6
COc1ccccc1C(=O)Nc1cnc(N2CCCC2)nc1	-2	-3
Cc1nn(Cc2ccc(Cl)cc2)c(C)c1NC(=O)c1noc2c1CCCCC2	2	67*
CC(=O)c1cccc(NC(=O)CN(C)S(=O)(=O)c2ccc3[nH]c4c(c3c2)CCCC4)c1	-2	28
Cc1cccc(Nc2nc(-c3ccccn3)cs2)c1	-1	97*
CCC(=O)NC(c1ccc(OC)c(OC)c1)c1cc([N+](=O)[O-])c2cccnc2c1O (stereo unspecified)	20	100*
COCCNC(=O)C1Cc2ccccc2N2CCN(c3ccccc3F)CC12 (stereo unspecified)	0	5
O=C(Cc1ccc(Cl)cc1)Nc1nnc(C2CC(=O)N(c3ccccc3)C2)o1 (stereo unspecified)	-3	0
COc1ccc(Nc2nc(N)nc(CN3CCN(c4ccccc4)CC3)n2)cc1	-4	54*
O=C(Cc1ccccc1Cl)NCc1cc(-c2ccc3c(c2)OCCO3)on1	-8	-12
Cc1ccc(C)c(N2CCN(C(=O)C3CCN(c4cncnc4N(C)C)CC3)CC2)c1	2	60*
CN(Cc1ccccc1)S(=O)(=O)c1ccc(C(=O)Nc2nc(-c3ccccn3)cs2)cc1	-3	50
Cc1cc(C)n(-c2nc(N3CCOCC3)nc(C)c2[N+](=O)[O-])n1	69*!	-1
Cn1ncc(N2CCCC(C(=O)N3CCc4ccccc4C3)C2)cc1=O (stereo unspecified)	2	1
O=C(Nc1ccc(-c2nc3ccccc3s2)c(O)c1)c1ccc(F)cc1	0	-4
Cc1ccnc(NC(c2ccccn2)c2ccc3cccnc3c2O)c1 (stereo unspecified)	-4	100*
O=C1C(=O)N(Cc2ccc(Cl)cc2)c2ccc(S(=O)(=O)N3CCOCC3)cc21	31	92*
Cc1nccn1CC(C)C(=O)O (stereo unspecified)	1	0
COCCn1cc2c3c(cccc31)CN(C(=O)c1cc(F)ccc1F)CC2	-3	26
Cc1c(C)n(CC(O)CNCCCO)c2ccccc12 (stereo unspecified)	3	15
COc1ccc(NC(=O)N2CCc3c(nc4cc(-c5ccccc5)[nH]n4c3=O)C2)c(OC)c1	0	52*
Cc1ccc2ccc(C(Nc3ccccn3)c3ccsc3)c(O)c2n1 (stereo unspecified)	-4	76*
SMILES	Pf apPOL block	mHTT-CaM PPI inh
O=C(NCCOc1ccc(-c2ccccn2)nn1)c1ccco1	-9	100*
O=C(NCCCN1CCN(c2ccccc2)CC1)C1CC(=O)N(c2ccccc2)C1 (stereo unspecified)	2	-2
O=S(=O)(NC1CCCCC1)c1ccc2[nH]c3c(c2c1)CCCC3	-5	87*
COC(=O)c1c(NC(=O)/C=C/C(=O)O)sc2c1CCC2	·	2
Cc1ccc(N=Cc2cc([N+](=O)[O-])ccc2O)c(Br)c1	-3	4
O=C(NC1CCN(c2ccccc2)C1=O)c1ccccc1C(F)(F)F (stereo unspecified)	-2	-7
O=C(CN1CCC(c2nc(-c3ccc(F)cc3)no2)CC1)Nc1ccc2c(c1)OCO2	3	4
CC(Oc1ccccc1)C(=O)N1CCc2c(c(C(=O)NCc3ccccc3)nn2C)C1 (stereo unspecified)	-7	55*
Cc1ccsc1/C=C1\SC(=N)N(c2ccc3c(c2)OCO3)C1=O	3	9
O=C(NCCC1CCN(C(=O)NC2CCCCC2)CC1)NC1CCCC1	-2	0
O=C(NCCN1CCOCC1)C1CCN(c2nc3cccnc3s2)CC1	-4	-6
O=C(C1CCN(Cc2ccc(OCc3ccccc3)cc2)CC1)N1CCN(c2ccccc2)CC1	-7	63*
COc1ccc(-c2nnc(NC(=O)c3ccc(S(=O)(=O)N4CCCCCC4)cc3)o2)cc1	0	8
Cn1cc(CCC(=O)NCc2ccc(F)cc2)c2ccccc21	-24	-2
CCOc1ccc(Nc2c3ccccc3nc3ccccc23)cc1	-6	63*

Screening results from PubChem.
